Results from PubChem BioAssay (NCI).
Compounds without any hit were thinned out: in the full panel of roughly 83,000, 20% have a hit.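 The test compound was applied at a single concentration to cells in 96-well plates for 48 hours, and percent growth was recorded.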 A number with no mark means an inactive call. Calls of active or inactive are those of the source. Rule for the calls: active = growth percent below 10; inactive = the rest.

Assays:
Experiment in all cases: NCI-60 one-dose screen, 48 h (100 = growth as untreated, 0 = no growth, -100 = all killed)
Conditions in all cases: 10 µM
SR leukemia = tested on: SR leukemia
RPMI-8226 leukemia = tested on: RPMI-8226 leukemia
OVCAR-8 ovarian = tested on: OVCAR-8 ovarian
OVCAR-5 ovarian = tested on: OVCAR-5 ovarian
OVCAR-4 ovarian = tested on: OVCAR-4 ovarian
SK-OV-3 ovarian = tested on: SK-OV-3 ovarian
IGROV1 ovarian = tested on: IGROV1 ovarian
OVCAR-3 ovarian = tested on: OVCAR-3 ovarian
HS 578T breast = tested on: HS 578T breast
NCI/ADR-RES ovarian = tested on: NCI/ADR-RES ovarian

SMILES | growth (SR leukemia) | growth (RPMI-8226 leukemia) | growth (OVCAR-8 ovarian) | growth (OVCAR-5 ovarian) | growth (OVCAR-4 ovarian) | growth (SK-OV-3 ovarian) | growth (IGROV1 ovarian) | growth (OVCAR-3 ovarian) | growth (HS 578T breast) | growth (NCI/ADR-RES ovarian)
O=NN(CC(=O)N/N=C/C=C\c1ccccc1)CC(=O)N/N=C/C=C/c1ccccc1 | 85.7% | 95.2% | 51% | 94.6% | 97.2% | 102% | 84% | 103% | 80.5% | 103%
CN(C1c2ccccc2Oc2ccccc21)S(=O)(=O)c1cc(Cl)ccc1Cl | 12.8% | 67.3% | 65.8% | 84.4% | 69.2% | 54.5% | 53.8% | 19.4% | 76.2% | 51.9%
CCOC(=O)c1c(C)n(-c2ccc(Cl)cc2)c2ccc(OC(=O)/C=C/c3ccccc3)cc12 | 26.7% | 67.6% | 88.8% | 108% | 81.6% | 93.9% | 88.3% | 77.7% | 82.6% | 61.7%
CC(C)c1[nH]nc2c(NCc3ccc(-c4ccccn4)cc3)nc(SCCN)nc12 | -7.09% (active) | -16.7% (active) | 10.9% | 13.6% | -3.8% (active) | 3.32% (active) | 10.3% | 5.51% (active) | 11.1% | 48%
COc1cc(C2CC(=O)Nc3c2c(C)nn3-c2nc3ccccc3[nH]2)cc(OC)c1O (stereo not given) | 9.39% (active) | 83.5% | 19.9% | 112% | 63.8% | 2.53% (active) | 28.2% | 20.9% | 8.42% (active) | 80.6%
O=c1c2cccc3c(Nc4ccc(Br)cn4)ccc(c32)c2nc3ccccc3n12 | 52.9% | 56.2% | 103% | 90.7% | 53.7% | 94.3% | 48.9% | 94.1% | 81.2% | 93.5%
C(=C\c1nc2ccccc2s1)/c1ccc(N2CCOCC2)s1 | 26.3% | 62.9% | 97.6% | 112% | 72.9% | 98.7% | 100% | 85.8% | 112% | 69.9%
CCCCCCCOc1cccc(/C=C2/C(=O)N=C3SCCCN32)c1 | 47.9% | 40.8% | 71.6% | 91.2% | 63.1% | 88% | 79.9% | 50.9% | 91.4% | 56.8%
O=[N+]([O-])c1cc2ncccc2c2ncccc12 | 74% | 82.8% | 63.3% | 98.3% | 103% | 94.4% | 56.3% | 84.5% | 104% | 75.1%
CCCCCCCCCCCCCCCC(=O)N1CCN(C)CC1 | -3.08% (active) | 71% | 86.3% | 86.3% | 87.6% | 84.9% | 52.3% | 86.8% | 90.1% | 90.3%
CC(=O)Oc1ccc(C2=Cc3ccc(OC(C)=O)cc3OC2C)cc1 (stereo not given) | 8.85% (active) | 19.5% | 60.9% | 122% | 79.4% | 81% | 55.8% | 33.1% | 42.8% | 25%
NC(=O)C1CCCN(Cc2c[nH]c3ccccc23)C1 (stereo not given) | 96.9% | 105% | 98.3% | 99.8% | 108% | 100% | 102% | 104% | 96.6% | 94.8%
O=C(COc1ccc(Cl)cc1Cl)Oc1coc(CSc2nc3ccccc3s2)cc1=O | 98.6% | 87% | 21.3% | 116% | 99.1% | 102% | 64.3% | 114% | -1.61% (active) | 104%
C#CCn1c(-c2cccc(OCCCCl)c2)nc2c1c(=O)n(C)c(=O)n2C | 43.6% | 10.5% | 54.8% | 98.9% | 57% | 93.7% | 73.9% | 58.1% | 99% | 66.1%
c1ccc(COCC[P+](c2ccccc2)(c2ccccc2)c2ccccc2)cc1 | -15.6% (active) | -30.3% (active) | 3.8% (active) | 24.2% | 6.56% (active) | -0.443% (active) | -8.1% (active) | 3.01% (active) | 32.9% | 81.8%
Nc1c(C(=O)NC2CCCCC2)sc2nc3c(cc12)C(=O)CCC3 | 78.7% | 100% | 101% | 114% | 105% | 120% | 116% | 112% | 102% | 102%
COC(=O)[C@]12CC[C@@H](C)[C@H](C)[C@@H]1C1=CC[C@@H]3[C@@]4(C)C[C@@H](O)[C@H](O)[C@@](C)(CO)[C@@H]4[C@H](O)C[C@@]3(C)[C@]1(C)CC2 | -36.5% (active) | -20.7% (active) | -27.3% (active) | -21.6% (active) | -11% (active) | -33.1% (active) | -19.8% (active) | -64.9% (active) | -13% (active) | -22.8% (active)
O=C1c2cc(Cl)ccc2-c2c(O)cc(Cl)cc21 | 39.3% | 46.6% | 58.4% | 101% | 66.4% | 94.8% | 74.4% | 80% | 81.5% | 3.18% (active)
O=c1cc(CSc2nnc(-c3ccccc3)n2-c2ccc(F)cc2)c2ccc3ccccc3c2o1 | 88.5% | 101% | 93% | 94% | 99.2% | 99.7% | 92.2% | 97.5% | 103% | 84.3%
Cc1cccc2c1O/C(=C\c1ncc([N+](=O)[O-])n1C)C2=O | 9.3% (active) | -13% (active) | -21.3% (active) | -15.7% (active) | -2.81% (active) | -17.5% (active) | -18.1% (active) | -12.2% (active) | -23.9% (active) | 2.37% (active)
COc1cccc(C(=O)NNc2nc(N3CCN(C4CCCCC4)CC3)nc(N3CCN(C(c4ccccc4)c4ccccc4)CC3)n2)c1 | -16.1% (active) | -11.5% (active) | 30.1% | 94.3% | 24.2% | 52.2% | 37.6% | 32.2% | 74.2% | 31.1%
CN(C)c1ccc2cc(-c3cc4c(oc3=O)-c3ccccc3OC4O)c(=O)oc2c1 (stereo not given) | -12.7% (active) | -9.42% (active) | 13.6% | -9.51% (active) | 26% | 28.8% | -28.7% (active) | -30% (active) | -7.78% (active) | 0.415% (active)
CCOC(=O)c1cc2c(n1Cc1cccc(OC)c1)-c1oncc1CC2 | 13.3% | 37% | 41.7% | 73% | 69.1% | 29.7% | 19.6% | -16.4% (active) | -15.6% (active) | 6.41% (active)
COc1cccc2c1C(=O)c1c(O)c3c(c(O)c1C2=O)C[C@@](O)(C(=O)COC(=O)c1ccccc1)C[C@@H]3OC1CC(N)C(O)C(C)O1 (stereo not given in full) | -43.7% (active) | -66.4% (active) | -77.3% (active) | -94.9% (active) | -87.9% (active) | -72.8% (active) | -75.2% (active) | -93.6% (active) | -41.6% (active) | 22.5%
CCN1CCN(c2nc(NNC(=O)c3cccc(OC)c3)nc(N3CCN(C(c4ccccc4)c4ccccc4)CC3)n2)CC1 | -11.8% (active) | 5.26% (active) | 65% | 101% | 62.4% | 76.1% | 58.5% | 72.6% | 64.3% | 76.2%
COc1ccc(-c2cc(=O)n(-c3nc4ccccc4[nH]3)[nH]2)cc1OC | 48.6% | 81.4% | 64.8% | 93.1% | 93.8% | 87.2% | 70.6% | 90.1% | 48.2% | 20.1%
Nc1ccc(Sc2ccc3c4c2cccc4c(=O)n2c4ccccc4nc32)cc1 | 16.1% | 50.2% | 50.7% | 85.8% | 74% | 53.9% | 34.5% | 77.8% | 59.6% | 56.6%
